Sampled rows, rich in hits. Any-hit rate of the full collection: about 4.2%.
SMARCA2 activ – SMARCA2 function activation, primary screen; 370,000 compounds, 1% hits; activation, % at 9.1 µM; AID 652017; MG213 cells, MMTV-luciferase reporter, dexamethasone, overnight; in the data active means activation above about 7.8%;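 further: 0% = vehicle wells and 100% = reference activator wells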
ssDAF12 agonist – S. stercoralis DAF-12 activation, primary screen; activation, % at 6.8 µM; HEK293 ssDAF-12/GRIP1 lit1-tk-luc reporter, luminescence; % of 3 µM dafachronic acid response; 370,000 compounds, 1% hits;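 active means activation above the mean over all tested compounds plus 3 SD, cut at about 0.9% in these data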;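 further: 0% = DMSO-only wells and 100% = 3 µM delta7-dafachronic acid wells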
hgDAF-12 ag – hgDAF-12 agonism, primary luciferase screen | activation, % at 6.8 µM | HEK293 GAL4-hgDAF12 UAS-luciferase reporter, agonist luminescence; normalized to butyrate control | 370,000 compounds, 1.8% hits;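 active means activation above a cutoff set at the mean of all screened compounds plus 3 SD, cut at about 10% in these data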;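 further: 0% = DMSO wells and 100% = sodium butyrate wells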
DAX1 StAR inh – blocks DAX1 repression of SF-1 activated StAR promoter. 370,000 compounds, 1.1% hits. HEK293T StAR-luciferase reporter, SF-1/DAX-1 repression relief. inhibition, % at 6.8 µM;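 active means inhibition above the mean over all tested compounds plus 3 SD, cut at about 3.6% in these data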;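 further: 0% = DAX-1 cells with DMSO and 100% = cells lacking DAX-1 with DMSO; higher inhibition means more luminescence from relief of DAX-1 repression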
hcDAF12 agonist – activators of H. contortus DAF-12 nuclear receptor | activation, % at 6.8 µM | 370,000 compounds, 1.4% hits | HEK293 hcDAF-12 lit1-tk-luc reporter, luminescence; 0% DMSO, 100% Δ7-dafachronic acid;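 active means activation above the mean of all tested compounds plus 3 SD, cut at about 5.5% in these data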;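 further: 100% = response to 3 µM Δ7-dafachronic acid high control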
hgDAF12 ag – confirmation of H. glycines DAF-12 agonists; shares compounds with hgDAF-12 ag; HEK293 GAL4-hgDAF12 luciferase reporter, agonist mode; percent of butyrate response; activation, % at 6.8 µM; 3,300 compounds, 80% hits; AID 743050;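 active means mean activation over triplicate wells above the hit cutoff derived from the earlier primary screen, cut at about 11% in these data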;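 further: 0% = DMSO low control and 100% = 2 mM sodium butyrate high control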
LXR ag 2 – activates human LXR-beta, counter-screen for DAF-12 agonists | shares compounds with hgDAF-12 ag | HEK293 Gal4-LXR luciferase reporter, 24 h | activation, % at 6.8 µM | 3,300 tested, under 10 active;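 active means mean activation of the triplicate above a set limit carried over from the primary screen, none filed active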
Target sequence (P55055 whole entry, looked up, the tested form may be a part): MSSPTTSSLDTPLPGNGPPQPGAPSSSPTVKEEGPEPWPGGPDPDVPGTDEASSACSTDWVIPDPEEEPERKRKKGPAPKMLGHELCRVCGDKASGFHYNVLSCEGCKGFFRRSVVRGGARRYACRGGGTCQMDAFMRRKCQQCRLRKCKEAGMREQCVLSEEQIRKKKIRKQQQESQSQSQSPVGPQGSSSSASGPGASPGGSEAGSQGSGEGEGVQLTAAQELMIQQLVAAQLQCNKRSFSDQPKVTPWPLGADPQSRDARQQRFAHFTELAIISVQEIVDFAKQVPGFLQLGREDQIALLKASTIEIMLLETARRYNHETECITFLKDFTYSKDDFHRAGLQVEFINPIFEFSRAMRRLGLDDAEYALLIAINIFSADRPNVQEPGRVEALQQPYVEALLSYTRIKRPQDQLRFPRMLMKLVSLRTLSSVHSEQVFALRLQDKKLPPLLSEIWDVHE
Active calls of the source: *; / = no result given.

SMILES | SMARCA2 activ | ssDAF12 agonist | hgDAF-12 ag | DAX1 StAR inh | hcDAF12 agonist | hgDAF12 ag | LXR ag 2
COC[C@@H]1CCCN1c1ccc2c(c1)O[C@H]1CCN(C1)S2(=O)=O | -2 | -1 | -2 | 0 | 0 | / | /
C[C@H]1[C@@H](c2ccccc2)Oc2ccc(Cl)cc2S(=O)(=O)N1Cc1cccc(Cl)c1 | 4 | -1 | 1 | 0 | 2 | / | /
Cc1ccccc1NC(=O)c1cnc2ccccn2c1=O | 7 | 0 | 16* | 4.2* | 4 | 16* | 1
CN(C)c1ccc(/C=N/OC(=O)Nc2ccccc2)cc1 | 4 | 0 | 14* | 2 | 5.8* | 18* | 1
CCOc1ccc(NC(=O)c2cc(-c3ccc(Cl)cc3)nc3ccccc23)cc1 | -5 | -1 | 0 | -1 | 0 | / | /
CCN(CC)c1ccc(NC(=O)c2ccccc2F)cc1 | 6 | 1 | 14* | 2 | 5.6* | 21* | 1
O=[N+]([O-])c1ccc(O)c(/C=N/Nc2ccccc2Cl)c1 | 1 | 0 | 16* | 2 | 2 | 10 | 1
COC(=O)[C@]12C[C@H](CC(=O)NCc3cccc4ccccc34)C(=O)N(Cc3ccc4c(c3)OCO4)C1=C[C@H](COCc1ccccc1)O[C@@H]2C | -8 | -1 | -1 | -2 | -3 | / | /
COC(=O)C1CN(C(=O)OC(C)(C)C)C2=C1C(=O)CC(C)(C(=O)OC(C)(C)C)C2 (stereo unspecified) | -2 | -1 | -1 | 0 | -2 | / | /
c1ccc(CNc2c3ccccc3nc3ccccc23)cc1 | 7 | -1 | 0 | -1 | 0 | / | /
Cc1ccc(-c2cc(C(=O)N/N=C/c3c[nH]c4ccccc34)[nH]n2)cc1 | 2 | -1 | 14* | -2 | 0 | 6 | 0
O=C(CN(C(=O)CNS(=O)(=O)c1ccccc1)c1ccc2c(c1)OCCO2)NCc1ccco1 | 0 | -1 | 15* | 0 | -1 | 1 | 0
COc1ccccc1C(=O)Nc1ccccn1 | 1 | -1 | 14* | 1 | 4 | 13* | 0
CCn1ncc(/C=C/C(=O)c2ccccc2)c1C | 6 | 0 | 17* | 1 | 4 | 13* | 1
COc1ccc(C(=O)c2[nH]c(N)c(C(=O)NCCc3c[nH]c4ccccc34)c2-c2ccccc2C(F)(F)F)cc1 | -8 | 0 | 2 | -1 | -2 | / | /
CC(=O)c1ccc(NC(=O)c2ccc3snnc3c2)cc1 | 6 | -1 | 14* | 4 | 1 | 12* | 1
Cc1ccc(Cn2cc(COC(=O)NCC(C)C)nn2)cc1 | -1 | -1 | -2 | 0 | -2 | / | /
Nc1[nH]c(C(=O)c2ccccc2)c(-c2cccnc2)c1C(=O)NCCc1c[nH]c2ccccc12 | / | -1 | 2 | / | 3 | / | /
CN1CCN(Cc2ccc(OCc3ccccc3)cc2)CC1 | 8 | 0 | 10 | 2 | 4 | / | /
N#CC1CC(c2ccccc2)=NN1c1ccccc1[N+](=O)[O-] (stereo unspecified) | 6 | 0 | 16* | 1 | 4 | 13* | 0
CCOc1ccc(N(CC(=O)Nc2c(C)n(C)n(-c3ccccc3)c2=O)S(=O)(=O)c2ccc(C)c(C)c2)cc1 | -5 | -1 | -1 | -1 | -3 | / | /
N#C/C(=C\c1ccc(N2CCOCC2)cc1)c1ccccc1 | 1 | 0 | 21* | 2 | 6.1* | 17* | 1
COc1ccc(/C=N/NC(=O)CSCC(=O)Nc2ccccc2)cc1OC | 0 | -1 | 0 | 1 | -2 | / | /
Cc1cccc(NC(=O)c2c(O)c3ccccc3[nH]c2=O)c1 | -2 | -1 | 3 | 1 | 0 | / | /
Cc1cccc(-c2nnc(SCC(=O)Nc3ccc(-c4nc5ccc(C)cc5s4)cc3)n2Cc2ccco2)c1 | -5 | 0 | 7 | -1 | 2 | / | /
SMILES | SMARCA2 activ | ssDAF12 agonist | hgDAF-12 ag | DAX1 StAR inh | hcDAF12 agonist | hgDAF12 ag | LXR ag 2
Clc1cccc(Nc2nc(-c3ccncc3)cs2)c1 | 1 | -1 | 14* | 1 | 2 | 7 | 0
COc1cccc(NC(=O)CN(C)C(=O)c2cc3c(s2)CCCCC3)c1 | 1 | -1 | 0 | -1 | -1 | / | /
CCC(=O)Nc1cccc(NC(=S)NC(=O)c2ccc(C)cc2)c1 | -1 | -1 | 14* | 3.8* | 3 | 16* | 1
COc1ccc(-c2nc(C#N)c(NCc3ccco3)o2)cc1 | 0 | -1 | 16* | 2 | -1 | 16* | 0
Cc1ccccc1Nc1nnc(SCC2CCCCO2)s1 (stereo unspecified) | 3 | 0 | 15* | 4.2* | 2 | 17* | 1
CC(=O)Nc1cccc(-c2csc(Nc3ncccn3)n2)c1 | 2 | 1.1* | 19* | 2 | 5 | 16* | 1
COc1ccc(C(=O)Nc2cc(C)on2)c(OC)c1 | 2 | 0 | 15* | 2 | 3 | 13* | 1
CC1=NN(C(N)=S)C(=O)C1N=Nc1ccc(S(N)(=O)=O)cc1 (stereo unspecified) | -1 | -2 | -3 | -1 | -1 | / | /
Cc1csc(NC(=S)NC(=O)c2ccccc2)n1 | 4 | 0 | 16* | 1 | 5 | 16* | 1
Cc1ccc(N=Cc2c(O)[nH]c3ccccc23)c([N+](=O)[O-])c1 | 7 | 0 | 15* | 4.1* | 1 | 12* | 0
CCOC(=O)CSc1nc2ccsc2c(=O)[nH]1 | 6 | -1 | 2 | 0 | 0 | / | /
O=C(Nc1cccc(O)c1)c1ccc(C(F)(F)F)cc1 | 2 | 0 | 14* | 2 | 4 | 13* | 1
COc1cccc(-c2cn3nc(C)c(C)nc3n2)c1 | 5 | 1 | 15* | 2 | 3 | 14* | 1
COc1ccc(N2CCN(C(=O)C3CCN(S(=O)(=O)c4ccc5c(c4)CC(C)N5C(=O)C4CC4)CC3)CC2)cc1 (stereo unspecified) | -3 | -1 | 1 | 1 | 0 | / | /
Cc1nn(-c2ccccc2)c(/N=C/c2ccccc2O)c1-c1ccccc1 | 1 | 0 | 15* | 3 | 2 | 11* | 0
O=[N+]([O-])c1ccc(N/N=C\c2cccnc2)nc1 | -1 | -2 | 1 | 0 | 1 | / | /
CN(N=Nc1cccc([N+](=O)[O-])c1)c1ccccc1 | 1 | -1 | 4 | 0 | 2 | / | /
Cc1nc2cc(C(=O)O)ccc2s1 | 4 | 0 | 15* | 2 | 3 | 17* | 1
Cc1nn(-c2ccccc2)cc1C(=S)Nc1ccccc1 | 2 | -1 | 14* | 1 | -1 | 7 | 0
